SMILES strings stand for the structures. Records with an inconclusive call do not appear. Entries that show only a call come without a potency. Activity calls are given as the source filed them. The call rests on the fitted dose curve; in most records, active means well fitted cell-killing curve with a large enough effect; inconclusive means small, poorly fitted or top-dose-only effect, or effect the other way; inactive means flat fitted curve, though single readings scatter.

The first experiment has as its system PA-1. The experiment can be described thus: Primary qHTS to identify gynecologic anti-cancer compounds using libraries of approved drugs and bioactive compounds (AID 1345084). Further: nearly all actives have a fitted effect of over 55% in size. The settings on record: Gynecologic cancer cell panel viability, ATPlite luminescence, 48 h; series mostly up to 57.5 µM. The gist of the method:
(§1)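 Measured: luminescence after ATPlite addition (15 min, RT). Exposure: 48 h, 37 C, 5% CO2.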
Background: qHTS replaces the single test concentration by a dilution series.
In the case of `CC1=C2C(=O)C=C(CO)C2[C@H]2OC(=O)[C@H](C)[C@@H]2[C@@H](OC(=O)Cc2ccc(O)cc2)C1` (some centres undefined), the Potency entry is “inactive”.

Take `CC1=CCC[C@@H]2[C@](CCc3ccoc3)(C(=O)O)[C@H](C)CC[C@@]12C`: the Potency result is “inactive”.

Turning to `CC1CC(=O)C2C(O)(C1)CC(O)C13OC1c1c(O)cccc1C(=O)C23O` (centres undefined), the Potency entry was “inactive”.

Regarding `COc1cc([C@H]2OC[C@](O)(Cc3ccc(O[C@@H]4O[C@H](CO)[C@@H](O)[C@H](O)[C@H]4O)c(OC)c3)[C@@H]2CO)ccc1O`, the Potency result was “inactive”.

With `CN1CCCC1Cc1c[nH]c2ccc(CCS(=O)(=O)c3ccccc3)cc12` (centres undefined), the Potency entry is “inactive”.

With `COC1CC(O[C@H]2CC[C@@]3(C)C(=CC[C@]4(O)C3[C@H](O)[C@@H](O)[C@]3(C)[C@@H]([C@H](C)O)CC[C@@]34O)C2)OC(C)C1OC1CC(OC)C(OC2CC(OC)C(OC3OC(C)C(OC4OC(CO)C(O)C(O)C4O)C(OC)C3O)C(C)O2)C(C)O1` (some centres undefined), the activity change, negative = cytotoxicity is -4.49% [at 11.6 µM] (inactive).

Consider `C/C=C1/[C@H](O[C@@H]2O[C@H](CO)[C@@H](O)[C@H](O)[C@H]2O)OC=C2C(=O)O[C@@H]3C[C@@H](C(C)CO)[C@H](COC(=O)C[C@H]21)[C@H]3C` (some centres undefined), for which the Potency entry was “inactive”.

As for `C[C@@H](c1ccccc1)N(C(N)=NC#N)c1cccc2ncccc12`, the Potency result is “inactive”.

As for `COc1cc(/C=C/C(=O)OC[C@H]2O[C@@H](OC3CC(C)=C(C(=O)O)C(C)(C)C3)[C@H](O)[C@@H](O)[C@@H]2O)cc(OC)c1O` (some centres undefined), the Potency entry is “inactive”.

For `CCC(C)C(=O)O[C@H]1C[C@](C)(O)[C@]23OC(C)(C)[C@H](C[C@H](OC(=O)c4ccccc4)[C@]2(COC(C)=O)[C@H]1OC(=O)C(C)CC)[C@H]3OC(C)=O` (some centres undefined), the Potency result is “inactive”.

With `CC(=O)NC1CC(=O)C23C(=O)NC(Cc4c[nH]c5ccccc45)C2C(C)=C(C)C(O)C3/C=C/CC(C)/C=C(/C)C(O)C1O` (centres undefined), the Potency entry is “inactive”.

Take `COc1ccc(N2CCN(CCCNC(=O)Cn3c(=O)c4cccn4c4c(C)ccnc43)CC2)cc1`: the Potency result was “inactive”.

On to `OC[C@H]1O[C@@H](OCc2ccccc2)[C@H](O[C@@H]2OC[C@@H](O)[C@H](O)[C@H]2O)[C@@H](O)[C@@H]1O`, for which the Potency result is “inactive”.

In the case of `O=C(/C=C/c1ccc(O)cc1)OC[C@@]1(O)C=C[C@@H]2C(C(=O)O)=CO[C@@H](O[C@@H]3O[C@H](CO)[C@@H](O)[C@H](O)[C@H]3O)[C@@H]21`, the Potency entry was “inactive”.

For the compound `CC(C)=C1CC2C(CCC2(C)O)C(C)(O)CC1=O` (centres undefined), the Potency result was “inactive”.

Take `O=C(/C=C/c1ccc(O)cc1)O[C@H]1[C@H](OC2CCCCC2O)O[C@H](CO)[C@@H](O)[C@@H]1O` (some centres undefined): the Potency entry is “inactive”.

`O=C(/C=C/c1ccc(O)c(O)c1)O[C@@H]1[C@@H](O)[C@H](OC2CCCCC2O)O[C@H](CO)[C@H]1O` (some centres undefined): the Potency result was “inactive”.

As to `C/C(=C\CO)CC/C=C(\C)C(=O)O[C@@H]1O[C@H](CO)[C@@H](O)[C@H](O)[C@H]1O`, the Potency entry was “inactive”.

As for `COC(=O)C1=COC(OC2OC(CO)C(O)C(O)C2O)C2C(C)C(OC(=O)/C=C/c3ccc(O)cc3)C(O)C12` (centres undefined), the Potency result is “inactive”.

In the case of `C[C@]12CC[C@@H]3c4ccc(O)cc4CC[C@H]3[C@@H]1C[C@@H](O[C@@H]1O[C@H](C(=O)O)[C@@H](O)[C@H](O)[C@H]1O)[C@@H]2O`, the Potency entry is “inactive”.

The test system of a further experiment is SKOV3. The description is as above. The settings on record: Gynecologic cancer cell panel viability, ATPlite luminescence, 48 h; series mostly up to 57.5 µM. Put shortly:
as §1
On the technique in general: In ATP-based viability assays light output follows the ATP content of the culture.
Turning to `O=C(O)CCc1c(C(=O)O)[nH]c2cc(Cl)cc(Cl)c12`, the Potency result is “inactive”.

For the compound `OC[C@@]1(O)CO[C@H](OC[C@H]2O[C@@H](OCCc3ccccc3)[C@H](O)[C@@H](O)[C@@H]2O)[C@@H]1O`, the Potency entry was “inactive”.

As for `C=C1CC[C@H]2[C@@](C)(CCC(O)[C@@]2(C)CO)[C@@H]1/C=C/C(=C\C(=O)O)C(=O)O` (some centres undefined), the Potency result is “inactive”.

With `C=C1C(OC(C)=O)C(=O)C2C(C)(C)C(O)CCC2(C)C1CC(OC(C)=O)/C(C)=C/COC(C)=O` (centres undefined), the Potency result was “inactive”.

With `Cc1cc(-c2nncc3c(C(C)(C)C)c(OCc4ncnn4C)nn23)no1`, the Potency entry is “inactive”.

`C=C1CC2C(C)(CCC(=O)O)C(C(C)(C)O)CCC2(C)C2(C(=O)OC)C(=O)C(C)(O)C(=O)C12C` (centres undefined): the Potency entry was “inactive”.

Regarding `C[C@@H]1O[C@@H](O[C@H]2[C@H](OC(=O)[C@]34CCC(C)(C)C[C@H]3C3=CCC5[C@@]6(C)CC[C@H](O[C@@H]7O[C@H](CO[C@@H]8OC[C@H](O)[C@H](O)[C@H]8O[C@@H]8OC[C@@H](O)[C@H](O)[C@H]8O)[C@@H](O)[C@H](O)[C@H]7O)C(C)(C)C6CC[C@@]5(C)[C@]3(C)C[C@H]4O)O[C@H](CO)[C@@H](O)[C@@H]2O)[C@H](O[C@@H]2O[C@H](CO)[C@@H](O)[C@H](O)[C@H]2O)[C@H](O)[C@H]1O[C@@H]1OC[C@@H](O)[C@H](O[C@@H]2OC[C@@H](O)[C@H](O)[C@H]2O)[C@H]1O` (some centres undefined), the activity change, negative = cytotoxicity is 0% [at 6.55 µM] (inactive).

`COCCCc1sc(-c2ccccc2)nc1C(=O)Nc1ccccc1-c1nc2cc(CN3CCCC3)cnc2s1`: the Potency result is “inactive”.

For the compound `COc1cnc(-c2ccc(Cn3c(CC(C)(C)C(=O)O)c(SC(C)(C)C)c4cc(OC[C@@H]5Cc6ccccc6N5C(C)=O)ccc43)cc2)nc1`, the Potency entry was “inactive”.

Regarding `COC(=O)C(CC1CCCC1)c1ccc(S(C)(=O)=O)cc1` (centres undefined), the Potency result is “inactive”.

For `N#Cc1cccc(-c2c[nH]c3ncnc(N4CCOCC4)c23)c1`, the Potency result is “inactive”.

Take `CC(=O)O[C@@H]1[C@@H](O)[C@H](C)O[C@@H](O[C@H]2[C@@H]3C=CO[C@@H](O[C@@H]4O[C@H](CO)[C@@H](O)[C@H](O)[C@H]4OC(C)=O)[C@@H]3[C@@]3(CO)O[C@@H]23)[C@@H]1OC(=O)/C=C/c1ccc(O)cc1`: the Potency entry was “inactive”.

Consider `COc1ccc(-n2[nH]c3c(cnc4ccccc43)c2=O)cc1`, for which the Potency entry is “inactive”.

As for `COc1cc(/C=C/C(=O)OC[C@H]2O[C@@H](OC3OC=C(C(=O)O)C4C(O)CC(C)(O)C34)[C@H](O)[C@@H](O)[C@@H]2O)cc(OC)c1O` (some centres undefined), the Potency result is “inactive”.

As for `CC1(C)CC[C@]2(C(=O)O[C@@H]3O[C@H](CO)[C@@H](O)[C@H](O)[C@H]3O)CC[C@]3(C)C(=CCC4[C@@]5(C)CC[C@H](O[C@@H]6O[C@H](C(=O)O)[C@@H](O)[C@H](O)[C@H]6OC6OC(CO)C(O)C(O)C6O)C(C)(C)C5CC[C@]43C)[C@@H]2C1` (some centres undefined), the activity change, negative = cytotoxicity was 14.1% [at 11.6 µM] (inactive).

For the compound `CC1(C)CCC[C@]2(C)C1CC=C(CO)[C@H]2CC/C(=C/CO)CO` (some centres undefined), the Potency result was “inactive”.

On to `CCC(C)C(N)C(=O)NCCN1CCOCC1` (centres undefined), for which the Potency result is “inactive”.

On to `N#Cc1cccc(-c2nc(-c3cccnc3)no2)c1`, for which the Potency entry was “inactive”.

Consider `CC1CCC2C(C)(C)[C@H](O)CC[C@]2(C)C12Cc1c(O)cc3c(c1O2)CN(C(CCC(=O)O)C(=O)O)C3=O` (some centres undefined), for which the Potency result was “inactive”.

On to `CC1=C2C(=O)C=C(CO)C2[C@H]2OC(=O)[C@H](C)[C@@H]2[C@@H](OC(=O)Cc2ccc(O)cc2)C1` (some centres undefined), for which the Potency result is “inactive”.

As for `CC1=CCC[C@@H]2[C@](CCc3ccoc3)(C(=O)O)[C@H](C)CC[C@@]12C`, the Potency entry was “inactive”.

On to `CC1CC(=O)C2C(O)(C1)CC(O)C13OC1c1c(O)cccc1C(=O)C23O` (centres undefined), for which the Potency entry is “inactive”.

On to `COc1cc([C@H]2OC[C@](O)(Cc3ccc(O[C@@H]4O[C@H](CO)[C@@H](O)[C@H](O)[C@H]4O)c(OC)c3)[C@@H]2CO)ccc1O`, for which the Potency result is “inactive”.

For `CN1CCCC1Cc1c[nH]c2ccc(CCS(=O)(=O)c3ccccc3)cc12` (centres undefined), the Potency result was “inactive”.

For `COC1CC(O[C@H]2CC[C@@]3(C)C(=CC[C@]4(O)C3[C@H](O)[C@@H](O)[C@]3(C)[C@@H]([C@H](C)O)CC[C@@]34O)C2)OC(C)C1OC1CC(OC)C(OC2CC(OC)C(OC3OC(C)C(OC4OC(CO)C(O)C(O)C4O)C(OC)C3O)C(C)O2)C(C)O1` (some centres undefined), the activity change, negative = cytotoxicity is 1.02% [at 11.6 µM] (inactive).

Turning to `C/C=C1/[C@H](O[C@@H]2O[C@H](CO)[C@@H](O)[C@H](O)[C@H]2O)OC=C2C(=O)O[C@@H]3C[C@@H](C(C)CO)[C@H](COC(=O)C[C@H]21)[C@H]3C` (some centres undefined), the Potency result was “inactive”.

Turning to `C[C@@H](c1ccccc1)N(C(N)=NC#N)c1cccc2ncccc12`, the Potency entry is “inactive”.

`COc1cc(/C=C/C(=O)OC[C@H]2O[C@@H](OC3CC(C)=C(C(=O)O)C(C)(C)C3)[C@H](O)[C@@H](O)[C@@H]2O)cc(OC)c1O` (some centres undefined): the Potency result is “inactive”.

For the compound `CCC(C)C(=O)O[C@H]1C[C@](C)(O)[C@]23OC(C)(C)[C@H](C[C@H](OC(=O)c4ccccc4)[C@]2(COC(C)=O)[C@H]1OC(=O)C(C)CC)[C@H]3OC(C)=O` (some centres undefined), the Potency result is “inactive”.

As for `CC(=O)NC1CC(=O)C23C(=O)NC(Cc4c[nH]c5ccccc45)C2C(C)=C(C)C(O)C3/C=C/CC(C)/C=C(/C)C(O)C1O` (centres undefined), the Potency result was “inactive”.

Consider `COc1ccc(N2CCN(CCCNC(=O)Cn3c(=O)c4cccn4c4c(C)ccnc43)CC2)cc1`, for which the Potency result is “inactive”.

Take `OC[C@H]1O[C@@H](OCc2ccccc2)[C@H](O[C@@H]2OC[C@@H](O)[C@H](O)[C@H]2O)[C@@H](O)[C@@H]1O`: the Potency entry was “inactive”.

As to `O=C(/C=C/c1ccc(O)cc1)OC[C@@]1(O)C=C[C@@H]2C(C(=O)O)=CO[C@@H](O[C@@H]3O[C@H](CO)[C@@H](O)[C@H](O)[C@H]3O)[C@@H]21`, the Potency entry is “inactive”.

Regarding `CC(C)=C1CC2C(CCC2(C)O)C(C)(O)CC1=O` (centres undefined), the Potency result is “inactive”.

As to `O=C(/C=C/c1ccc(O)cc1)O[C@H]1[C@H](OC2CCCCC2O)O[C@H](CO)[C@@H](O)[C@@H]1O` (some centres undefined), the Potency entry is “inactive”.

`O=C(/C=C/c1ccc(O)c(O)c1)O[C@@H]1[C@@H](O)[C@H](OC2CCCCC2O)O[C@H](CO)[C@H]1O` (some centres undefined): the Potency result is “inactive”.

On to `C/C(=C\CO)CC/C=C(\C)C(=O)O[C@@H]1O[C@H](CO)[C@@H](O)[C@H](O)[C@H]1O`, for which the Potency result is “inactive”.

In the case of `COC(=O)C1=COC(OC2OC(CO)C(O)C(O)C2O)C2C(C)C(OC(=O)/C=C/c3ccc(O)cc3)C(O)C12` (centres undefined), the Potency entry is “inactive”.

In the case of `C[C@]12CC[C@@H]3c4ccc(O)cc4CC[C@H]3[C@@H]1C[C@@H](O[C@@H]1O[C@H](C(=O)O)[C@@H](O)[C@H](O)[C@H]1O)[C@@H]2O`, the Potency result is “inactive”.
